Measured values reported in PubChem BioAssay AID1159580 (chemical genetic matrix, 2015).
Where “and” joins values, the source holds several entries; their conditions need not be identical. Identical values can stand only once. Screen size: about 5,500 compounds; about 2,000 (36%) were called active. Not shown: some 18% with an inconclusive outcome. No stated cut-off is given here; in the data, active means normalized growth mostly below about 0.91 (no sharp cut-off); inconclusive means no clear call, values can overlap the other calls; inactive means mostly above about 0.92. This is one part of the list.

Test: chemical genetic growth profiling, strain panel (AID 1159580);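 further: tested at 20 µM; growth read once vehicle control cultures reached saturation at 30 °C; 1 = growth at the plate median or of vehicle wells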
Settings: S. cerevisiae deletion strains, growth OD

Measured: normalized growth

COc1cc(C)c2c(=O)cc(-c3ccccc3)oc2c1
inactive: locus YAL021C, strain ccr4, stronger effect = lower value 0.983 | locus YAL026C, strain drs2, stronger effect = lower value 0.922 | locus YBR009C, strain hhf1, stronger effect = lower value 0.946 | locus YBR021W, strain FUR4, stronger effect = lower value 0.921 | locus YBR171W, strain sec66, stronger effect = lower value 0.911 | locus YBR229C, strain ROT2, stronger effect = lower value 0.984 | locus YBR231C, strain swc5, stronger effect = lower value 0.925 | locus YBR279W, strain paf1, stronger effect = lower value 0.942 | locus YCL016C, strain dcc1, stronger effect = lower value 0.93 | locus YCL029C, strain bik1, stronger effect = lower value 0.968 | locus YCL061C, strain MRC1, stronger effect = lower value 0.927 | locus YCL069W, strain vba3, stronger effect = lower value 0.939 | locus YDL005C, strain med2, stronger effect = lower value 0.956 | locus YDL035C, strain GPR1, stronger effect = lower value 1.01 | locus YDL074C, strain BRE1, stronger effect = lower value 0.896 | locus YDL101C, strain DUN1, stronger effect = lower value 0.948 | locus YDL134C, strain PPH21, stronger effect = lower value 0.998 | locus YDL185W, strain tfp1, stronger effect = lower value 0.979 | locus YDL192W, strain arf1, stronger effect = lower value 0.966 | locus YDR001C, strain nth1, stronger effect = lower value 0.938 | locus YDR069C, strain doa4, stronger effect = lower value 0.941 | locus YDR101C, strain arx1, stronger effect = lower value 0.989 | locus YDR150W, strain NUM1, stronger effect = lower value 1.02 | locus YDR159W, strain sac3, stronger effect = lower value 0.9 | locus YDR162C, strain NBP2, stronger effect = lower value 0.996 | locus YDR195W, strain ref2 1 | locus YDR297W, strain sur2, stronger effect = lower value 0.927 | locus YDR318W, strain mcm21, stronger effect = lower value 0.968 | locus YDR334W, strain swr1, stronger effect = lower value 0.938 | locus YDR335W, strain msn5, stronger effect = lower value 0.942 | locus YDR388W, stronger effect = lower value 0.967 | locus YDR502C, strain sam2, stronger effect = lower value 0.977 | locus YEL037C, strain rad23, stronger effect = lower value 0.942 | locus YEL061C, strain CIN8 (second series), stronger effect = lower value 0.926 | locus YEL061C, strain CIN8, stronger effect = lower value 0.985 | locus YER015W, strain faa2, stronger effect = lower value 0.945 | locus YER016W, strain bim1, stronger effect = lower value 0.935 | locus YER110C, stronger effect = lower value 0.963 | locus YER111C, strain swi4, stronger effect = lower value 0.96 | locus YER155C, strain BEM2, stronger effect = lower value 0.973 | locus YER167W, strain BCK2, stronger effect = lower value 0.994 | locus YFR010W, strain ubp6, stronger effect = lower value 0.933 | locus YGL078C, strain dbp3, stronger effect = lower value 0.972 | locus YGL086W, strain mad1, stronger effect = lower value 0.973 | locus YGL173C, strain kem1, stronger effect = lower value 0.935 | locus YGL227W, strain vid30, stronger effect = lower value 0.924 | locus YGL248W, strain PDE1, stronger effect = lower value 0.955 | locus YGR078C, strain PAC10, stronger effect = lower value 0.955 | locus YGR135W, strain pre9, stronger effect = lower value 0.98 | locus YGR252W, strain gcn5, stronger effect = lower value 0.96 | locus YHR013C, strain ard1, stronger effect = lower value 0.904 | locus YHR027C, strain rpn1, stronger effect = lower value 0.94 | locus YHR030C, strain SLT2, stronger effect = lower value 0.995 and 0.867 | locus YHR079C, strain IRE1 (second series), stronger effect = lower value 0.974 | locus YHR079C, strain IRE1, stronger effect = lower value 0.868 | locus YHR094C, strain hxt1, stronger effect = lower value 0.965 | locus YHR129C, strain ARP1, stronger effect = lower value 0.976 | locus YHR200W, strain rpn10, stronger effect = lower value 0.963 | locus YIL066C, strain RNR3, stronger effect = lower value 0.996 | locus YIL073C, strain SPO22, stronger effect = lower value 0.949 | locus YIL125W, strain kgd1, stronger effect = lower value 0.964 | locus YIR030C, strain dcg1, stronger effect = lower value 0.958 | locus YJL092W, strain hpr5, stronger effect = lower value 0.923 | locus YJL115W, strain asf1, stronger effect = lower value 0.955 | locus YJL134W, strain LCB3, stronger effect = lower value 0.987 | locus YJL154C, strain vps35, stronger effect = lower value 0.942 | locus YJL168C, strain set2, stronger effect = lower value 0.969
active: locus YAL030W, strain snc1, stronger effect = lower value 0.928 | locus YBL061C, strain skt5, stronger effect = lower value 0.915 | locus YBR023C, strain chs3, stronger effect = lower value 0.913 | locus YCL011C, strain gbp2, stronger effect = lower value 0.891 | locus YCR088W, strain abp1, stronger effect = lower value 0.92 | locus YDL040C, strain nat1, stronger effect = lower value 0.93 | locus YDR137W, strain rgp1, stronger effect = lower value 0.762 | locus YDR392W, strain spt3, stronger effect = lower value 0.47 | locus YEL003W, strain gim4, stronger effect = lower value 0.893 | locus YER155C, strain BEM2 (second series), stronger effect = lower value 0.505 | locus YGL167C, strain pmr1, stronger effect = lower value 0.913 | locus YGL240W, strain doc1, stronger effect = lower value 0.856 | locus YGL253W, strain hxk2, stronger effect = lower value 0.909 | locus YHR142W, strain chs7, stronger effect = lower value 0.73 | locus YJL095W, strain BCK1 (second series), stronger effect = lower value 0.919 | locus YJL129C, strain trk1, stronger effect = lower value 0.833 | locus YJL164C, strain tpk1, stronger effect = lower value 0.909 | locus YJL166W, strain qcr8, stronger effect = lower value 0.893
0.914 (inactive) and 0.876 (active): locus YJL095W, strain BCK1, stronger effect = lower value
